Experimental data from the supplement of paper PMC6555819.

Each sequence was assayed on VDR:RXRa (NR concentration 270 nM, RXRa partner concentration 90 nM) (assay: PBM binding z-score (relative to random genomic background probes); higher = stronger binding; sequences stand for … in GC…GCGATTGACAGCGTAGAATGAAGG).
Protocol: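 Protein-binding microarray (Agilent 4x180K custom design, double-stranded 60-nt probes: 5' GC cap, 34-nt variable region, 24-nt constant primer region; full probe sequence given). Purified or IVT nuclear receptor:RXRα heterodimers (3:1 NR:RXRα, mostly 270:90 nM) or homodimers were incubated for 1 h in PBS with 2% milk and no ligand, then detected with Alexa488 antibodies. Fluorescence from o1-orientation probes (~5 replicates averaged) was converted to z-scores against 500 random hg19 background probes. Variable regions are seed direct-repeat (DR0–DR5) sites, all their single-nucleotide variants and half-site ablations.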
ATATGTAGGTTAAGGGTCATCCAGGTTGGTTCGC showed a PBM binding z-score of 5.91.
TCTTGTAGATCAACAGGGGGTTAAGAAAGATCGA showed a PBM binding z-score of 2.13.
With TCGAGTAGGTTAGTTGGGGCATTCAGCCAACATA the PBM binding z-score was 0.811.
TCTAGTTGGTCACGGAAGTCACACACGACGGGTA was tested, and the PBM binding z-score was 0.891.
CCAGACACGTGAAAGGTAACTCAGTCTGGTACGC gave a PBM binding z-score of -0.114.
In the case of CCGACTGGGGCAGAAAGGTTACCATCCCATCCGG, the PBM binding z-score is reported as 0.789.
TCTAGTTGGTCACGGACGTCACACACGACGGGTA was tested, and the PBM binding z-score was 0.743.
Sequence CCGATTGGGGCAGAAAGGTTACCATACCATCCGG has a PBM binding z-score of 0.707.
With CCTATTAGTTGACCATCAGGGCAACCGAAGCTCG the PBM binding z-score was 0.508.
In the case of TCTTGTAAATCAGCAGGTTAAGAAAGCTGGCCAA, the PBM binding z-score is reported as 0.539.
TCAGACAGGTGAAGGTAACTCATGTACGCAGTCG was tested, and the PBM binding z-score was 0.532.
Sequence AATACAGGGTCACTAGGCCAGGGTAGGTACGAAT has a PBM binding z-score of 4.
Work on ATCCCAAGGTGATCGTGAGGTCGTTGATACTAAC yielded a PBM binding z-score of 2.87.
GCGACTGGGGCAAAACAGGTTACCATAAGGTTGG gave a PBM binding z-score of 0.212.
CGTCTAAGGTCAATGCTAGGTCAGTGAAAGCATT gave a PBM binding z-score of 5.23.
TGTCAAAGTTCAAAGGTAGCGTAAGTATCCACAC was tested, and the PBM binding z-score was 4.76.
CCTACTGGGCTATCAGGTCATTGATATCAACGTT showed a PBM binding z-score of 1.36.
For CCGACTGGGGCAAGGTTAACATAACGCACAGCCA, the PBM binding z-score was 0.295.
ATACGTAGGTTAGCTGGGGTCATTCAGACTAGGC showed a PBM binding z-score of 6.12.
For CCTGGTAGGTCATGGTCAGCTAATCTACAGTATG, the PBM binding z-score was 1.89.
CGTCAAAGCTCAAGGTAACGTAACAGAAAGCAGC was tested, and the PBM binding z-score was -0.278.
CGTCCAAGGTCGGCAGGTCAGTGAAAGCGACGTG gave a PBM binding z-score of 1.28.
For CGTCCAAGGTCAGCAAGTCAGTGAAAGCGACGTG, the PBM binding z-score was 2.93.
For TGAATGGGGTTAAAGATCAGGGAACGTGGCGTCG, the PBM binding z-score was 3.29.
For TCGAGTAGGTTAGTCGGGGCCTTCAGCCAACATA, the PBM binding z-score was -0.158.
ACTATTAGTTGAGCCGAGGGCAACCGATAGGTTG gave a PBM binding z-score of 0.613.
Sequence CAACCTAGGTCAAAGGTCAAAGTCGAGCCAACCA has a PBM binding z-score of 7.01.
Work on ATCTCTAGGTAACAAGCTCAGTGAAAGAGAGGAC yielded a PBM binding z-score of 0.159.
Sequence CGAACTAGATCATTGACAGGACAGTGAATAGTAA has a PBM binding z-score of 0.158.
GCTATTAGTTGAAACGGCAACCGAATGATTCTCG showed a PBM binding z-score of -0.413.
In the case of CAAACTAGGTGACCGGAAGGTCAAAGTCCGCATG, the PBM binding z-score is reported as 4.
CCTCGGAGGACATAAGGTCAGAGCTGTCCGCTTT was tested, and the PBM binding z-score was 1.91.
For ACTATTCGTTGACTTAGGGCAACCGATACGACGC, the PBM binding z-score was 0.325.
Work on CAAACTAGGTCAAGAGATCAAAGTCCGCTTCCCG yielded a PBM binding z-score of 1.59.
Sequence GAGACTGGGGCAAAGCAGGTTACCATAAGGTTGG has a PBM binding z-score of 0.398.
CCAGACAGTTGAGAAGGTAACTCAGCCTCGATTA was tested, and the PBM binding z-score was 0.251.
For AGGATGAGGTTAAGATCAGGGAAACAGAATACAT, the PBM binding z-score was 1.39.
For CGTTAAAGTTCAACTAAGGTAACGTAAAGCACGC, the PBM binding z-score was 4.58.
TAGCCTAGGTCATCGGGCCAGTATAGTACGCATC showed a PBM binding z-score of 2.24.
AGAATGAGTTTACCAAAGATCAGGGAAACGCTTG was tested, and the PBM binding z-score was 1.05.
